From PubChem BioAssay
Active and inactive are the calls of the source. Unless noted, no rule for the calls is given here.

Assays:
[1] = A549 cell viability effects, profiling panel, calcein-AM fluorescence, 48 h, basal (AID 1162); settings: higher = more signal; also: test concentration not given here
[2] = adipocyte viability effects, profiling panel, cell-based, 3T3-L1 adipocytes, calcein-AM fluorescence, 48 h, basal (AID 1163); settings: 3T3-L1 adipocytes viability, higher = more signal; also: test concentration not given here
[3] = HepG2 cell viability effects, profiling panel, calcein-AM fluorescence, 48 h, basal (AID 1164); settings: higher = more signal; also: test concentration not given here
[4] = MM1S cell viability effects, profiling panel, calcein-AM fluorescence, 48 h, basal (AID 1165); settings: higher = more signal;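 also: viability of MM1S multiple myeloma cells under basal unstimulated conditions; test concentration not given here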
[5] = basal RPMI8226 viability, no added stimulus, profiling panel, cell-based, calcein-AM fluorescence, 48 h, PK04 Diversity Set (AID 1166); settings: RPMI8226 myeloma viability, higher = more signal;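 also: cells grown under basal conditions without added stimulus; test concentration not given here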
[6] = basal HepG2 mitochondrial membrane potential changes, profiling panel, cell-based, JC-1 fluorescence, 24 h, 100 nL compound (AID 1167); settings: higher = more signal; also: test concentration not given here
[7] = basal 3T3-L1 adipocyte mitochondrial potential changes, profiling panel, cell-based, JC-1 fluorescence, 3T3-L1 adipocytes, 24 h, 100 nL compound (AID 1168); settings: JC-1 mitochondrial fluorescence, higher = more signal, called active from +8 up or from −8 down; also: test concentration not given here
[8] = basal RPMI8226 mitochondrial membrane potential changes, profiling panel, cell-based, JC-1 fluorescence, 24 h, 100 nL compound (AID 1169); settings: RPMI8226 myeloma, JC-1 mitochondrial potential fluorescence, higher = more signal; also: test concentration not given here
[9] = basal MM1S mitochondrial membrane potential changes, profiling panel, cell-based, JC-1 fluorescence, 24 h, 100 nL compound (AID 1170); settings: higher = more signal; also: test concentration not given here
[10] = A549 lung cancer cell viability effects, profiling panel, resazurin fluorescence, 24 h, PK04 Diversity Set (AID 1171); settings: higher = more signal, called active from +8 up or from −8 down; also: test concentration not given here
[11] = HepG2 liver cancer cell viability effects, profiling panel, resazurin fluorescence, 24 h, PK04 Diversity Set (AID 1172); settings: higher = more signal; also: test concentration not given here
[12] = basal S. cerevisiae growth modulation, no modifier, primary screen, OD600, strain BY4716, 24 h, basal condition (AID 1173); settings: OD600, 24 h, higher = more signal, called active from +8 up or from −8 down
[13] = MM1S myeloma cell viability, profiling panel, resazurin fluorescence, basal, 24 h, PK04 Diversity Set (AID 1174); settings: higher = more signal, called active from +8 up or from −8 down;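 also: MM1S multiple myeloma cell line; test concentration not given here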
[14] = target: Dihydroorotate dehydrogenase (quinone), mitochondrial (Plasmodium falciparum (isolate 3D7)) (UniProt Q08210); experiment: PfDHODH enzyme inhibitors, primary screen, biochemical, C-terminal His tag, absorbance 600 nm (AID 1175); settings: DCIP absorbance 600 nm, higher = more signal, called active from +8 up or from −8 down;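 also: recombinant parasite enzyme with a five histidine tag at its C terminus; test concentration not given here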
Sequence of Dihydroorotate dehydrogenase (quinone), mitochondrial (Plasmodium falciparum (isolate 3D7)) (Q08210 whole entry, looked up): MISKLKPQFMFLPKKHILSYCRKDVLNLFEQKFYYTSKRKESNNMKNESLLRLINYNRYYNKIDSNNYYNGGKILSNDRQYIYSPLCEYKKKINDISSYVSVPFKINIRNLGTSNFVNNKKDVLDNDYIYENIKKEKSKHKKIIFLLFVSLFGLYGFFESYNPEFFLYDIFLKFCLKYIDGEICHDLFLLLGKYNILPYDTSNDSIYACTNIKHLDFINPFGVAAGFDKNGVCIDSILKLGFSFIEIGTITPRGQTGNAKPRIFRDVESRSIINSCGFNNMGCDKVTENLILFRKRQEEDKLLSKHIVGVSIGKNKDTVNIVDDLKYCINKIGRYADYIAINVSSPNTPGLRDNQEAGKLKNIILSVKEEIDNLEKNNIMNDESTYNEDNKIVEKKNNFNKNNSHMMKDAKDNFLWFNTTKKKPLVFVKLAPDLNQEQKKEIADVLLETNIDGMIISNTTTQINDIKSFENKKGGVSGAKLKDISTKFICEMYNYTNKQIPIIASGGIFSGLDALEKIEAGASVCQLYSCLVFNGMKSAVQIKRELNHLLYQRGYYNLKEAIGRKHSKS

[15] = P. aeruginosa biofilm formation inhibitors, primary screen, strain PAO1, LB-PBS medium, absorbance 600 nm (AID 1176); also: test concentration not given here; settings: P. aeruginosa PAO1 growth/biofilm, A600, 12 h; higher = more signal
[16] = S. cerevisiae RM11-1a growth modifiers, primary screen, strain RM11-1a, OD600, basal, 24 h (AID 1177); settings: OD600, 24 h, higher = more signal, called active from +8 up or from −8 down;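 also: cultures grown under basal conditions with no added stressor; test concentration not given here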
[17] = E. coli acrAB mutant growth effects, primary screen, E. coli filamentation inducers, strain DRC39, OD650, 24 h (AID 1178); settings: higher = more signal, called active from +8 up or from −8 down;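 also: growth measured as culture turbidity by optical density at 650 nm; test concentration not given here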
[18] = E. coli acrAB mutant growth effects, primary screen, E. coli filamentation inducers, strain DRC39, OD650, 48 h (AID 1179);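 also: screen aims at cell division blockers that make cells filament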; settings: E. coli DRC39 delta-acrAB growth, higher = more signal, called active from +8 up or from −8 down
[19] = RPMI8226 myeloma cell viability, profiling panel, resazurin fluorescence, basal, 24 h, PK04 Diversity Set (AID 1180); settings: higher = more signal;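 also: RPMI8826 multiple myeloma cell line at 5000 cells per well; test concentration not given here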
[20] = target: E3 ubiquitin-protein ligase XIAP (Homo sapiens) (UniProt P98170); experiment: XIAP binders, primary screen, biophysical, small-molecule microarray, fluorescence 635 nm (AID 1181); settings: small-molecule microarray binding, higher = more signal;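 also: score merges 667 nm emission and signal to noise over triplicate slides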
Sequence of E3 ubiquitin-protein ligase XIAP (Homo sapiens) (P98170 whole entry, looked up): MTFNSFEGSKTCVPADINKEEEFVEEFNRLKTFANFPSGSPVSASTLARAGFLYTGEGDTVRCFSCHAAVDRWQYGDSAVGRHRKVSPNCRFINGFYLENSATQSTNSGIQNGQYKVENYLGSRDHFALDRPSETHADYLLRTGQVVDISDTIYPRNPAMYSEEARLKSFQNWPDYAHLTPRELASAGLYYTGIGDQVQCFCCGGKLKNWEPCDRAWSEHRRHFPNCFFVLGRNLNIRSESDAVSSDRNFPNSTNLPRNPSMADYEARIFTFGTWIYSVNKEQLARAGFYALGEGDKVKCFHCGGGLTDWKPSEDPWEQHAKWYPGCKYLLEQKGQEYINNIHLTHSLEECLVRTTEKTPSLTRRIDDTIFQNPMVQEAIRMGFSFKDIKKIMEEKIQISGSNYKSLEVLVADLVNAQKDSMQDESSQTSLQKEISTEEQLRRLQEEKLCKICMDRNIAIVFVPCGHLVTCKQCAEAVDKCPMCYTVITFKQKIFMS

Row | SMILES | z-score [1] | z-score [2] | z-score [3] | z-score [4] | z-score [5] | z-score [6] | z-score [7] | z-score [8] | z-score [9] | z-score [10] | z-score [11] | z-score [12] | z-score [13] | composite z-score [14] | z-score [15] | z-score [16] | z-score [17] | z-score [18] | z-score [19] | composite z-score [20]
1 | COc1cc(OC)c(C(O)C2C=CC3C(=O)N(c4ccccc4)C(=O)C3N2Nc2ccccc2)cc1Br (stereo not given) | 1.84 | -1.48 | 0.0936 | 0.251 | -0.562 | -2.11 | -0.602 (inactive) | 0.292 | -0.761 | 0.439 (inactive) | 0.222 | -11 (active) | -1.14 (inactive) | 0.593 (inactive) | 0.475 (inactive) | 0.378 (inactive) | -1.05 (inactive) | -0.163 (inactive) | -1.52 | 0.0967
2 | CCOC(=O)C[C@H]1[C@H](OC(=O)c2cc3ccccc3oc2=O)[C@@H](NC(=O)Cc2ccc(OC)cc2)c2cc(OCCCO)ccc2N1C(=O)c1ccc2ccccc2n1 | 0.167 | 0.66 | 0.493 | -0.171 | 0.865 | -0.917 | -0.0891 (inactive) | -0.265 | 0.429 | -0.341 (inactive) | -0.604 | -1.05 (inactive) | -0.377 (inactive) | 0.0564 (inactive) | -0.234 (inactive) | -0.315 (inactive) | 0.928 (inactive) | 0.337 (inactive) | -0.0615 | -0.0414
3 | CC(CO)N1C(=O)[C@@H]2[C@H]3C(=O)OCC=C[C@H]3OC23C=CCN(C(C)(C)C)C(=O)[C@@H]13 (stereo not given in full) | -0.0702 | -0.643 | -0.711 | 1.08 | 0.0608 | -0.936 | -0.172 (inactive) | 0.127 | 0.0965 | -0.289 (inactive) | 0.0792 | 0.0031 (inactive) | -0.555 (inactive) | -1.08 (inactive) | -0.401 (inactive) | -0.505 (inactive) | -0.554 (inactive) | -0.762 (inactive) | -0.794 | 0.252
4 | CCOc1cc(C(O)C2C=CC3C(=O)N(C)C(=O)C3N2Nc2ccccc2)ccc1O (stereo not given) | -0.157 | -0.0778 | -0.243 | -2.21 | -0.429 | -1.48 | -0.725 (inactive) | -0.868 | -0.536 | -0.0004 (inactive) | -0.687 | 1.11 (inactive) | -0.328 (inactive) | 0.684 (inactive) | 0.807 (inactive) | 2.32 (inactive) | -0.501 (inactive) | -0.861 (inactive) | -0.323 | 0.312
5 | CC(C)(C)N1CC=CC23O[C@@H]4C=CCCOC(=O)C4[C@H]2C(=O)N(CCO)[C@@H]3C1=O (stereo not given in full) | -0.708 | -0.358 | -0.811 | 0.18 | 0.608 | -0.405 | -1.46 (inactive) | 0.168 | -0.132 | -0.693 (inactive) | 0.388 | 0.0947 (inactive) | -0.512 (inactive) | 0.427 (inactive) | 0.345 (inactive) | 0.451 (inactive) | -1.02 (inactive) | -1.05 (inactive) | -1.13 | 0.072
6 | CC(C)OC(=O)C=C1C[C@@H](c2ccc(C(F)(F)F)cc2)O[C@@H](c2ccc(C(F)(F)F)cc2)O1 | 0.944 | -0.168 | 0.114 | -2.49 | -1.51 | -0.393 | 0.958 (inactive) | -0.478 | -1.02 | 0.452 (inactive) | 0.54 | -5.34 (inactive) | 0.533 (inactive) | -1.4 (inactive) | 0.257 (inactive) | -1.93 (inactive) | 0.2 (inactive) | 1.41 (inactive) | 0.0779 | 0.371
7 | C[C@@H]1NC(=O)[C@@]23C(=O)N[C@@H](Cc4ccccc4)C2[C@H](C)[C@@]2(C)O[C@H]2C3/C=C/C/C=C\CNC(=O)[C@@H]2CCCN2C1=O (stereo not given in full) | -0.143 | 0.389 | -0.0552 | 0.37 | -0.0448 | -0.175 | 1.19 (inactive) | 0.632 | -0.0219 | 0.247 (inactive) | -0.289 | -0.963 (inactive) | -0.737 (inactive) | -0.972 (inactive) | 1.28 (inactive) | -0.142 (inactive) | -0.4 (inactive) | -0.188 (inactive) | -0.0461 | -0.102
8 | CC(CO)N1C(=O)[C@@H]2[C@H]3C(=O)OCC=C[C@H]3OC23C=CCN(Cc2ccccc2)C(=O)[C@@H]13 (stereo not given in full) | -0.0849 | 0.847 | -1.35 | 1.17 | 0.0239 | -0.378 | 0.508 (inactive) | -0.0286 | 0.491 | 0.881 (inactive) | 1.44 | -0.319 (inactive) | 1.01 (inactive) | -1.07 (inactive) | 0.745 (inactive) | -1.21 (inactive) | 0.518 (inactive) | 0.075 (inactive) | 1.28 | 0.184
9 | NCCCCCNC(=O)[C@@H]1C[C@@H]2C(=O)NCC(=O)N2[C@@H]1c1cccc(OCCO)c1 | -0.507 | 1.11 | -0.531 | -0.686 | -0.947 | 1.5 | -0.298 (inactive) | 0.00435 | 0.53 | -0.505 (inactive) | -0.727 | -0.202 (inactive) | 0.584 (inactive) | -0.73 (inactive) | 1.29 (inactive) | 0.561 (inactive) | -0.0625 (inactive) | -0.485 (inactive) | 0.974 | 0.012
